± gives the standard deviation. In all, about 8,200 sequences were measured (“pre-steady-state target cleavage rate”: median about 0.024, highest 2% from about 1.3 on). The list comes from a sample in which the highest values are over-represented; it also holds similar and randomly drawn sequences.
Tested on: MIWI (PIWIL1) piRISC loaded with L1MC piRNA (30 nt)
Experiment: pre-steady-state target cleavage rate (min^-1); MIWI and MILI are mouse PIWI proteins and EfPiwi is from a freshwater sponge; tags in brackets are library labels; higher = faster piRNA-guided slicing of the target
Conditions: guide: L1MC piRNA 5'p-UAACUAAAUACUAUGCAAGCUGUAGGUCCU
Procedure, shortened: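 The pre-steady-state cleavage rate was calculated from a burst-and-steady-state fit. Data came from Cleave-'n-Seq, in which […] transcribed, DNA-blocked target RNA library was mixed with 1 nM active affinity-purified piRISC carrying one synthetic guide, with or without 500 nM GTSF1 partner protein, in HEPES–potassium acetate buffer at 33 °C for 0–8 or 0–960 min. Uncleaved targets were sequenced and normalised to depth and to weakly complementary targets, three trials were pooled, and k3 was capped at 0.0001 min^-1.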

[1] = auxiliary factor: 500 nM mouse GTSF1
[2] = auxiliary factor: none (no GTSF1)
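Also: 1 nM active piRISC with 0.1 nM target library at 33 °C single turnover.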

Row | Sequence | pre-steady-state target cleavage rate [1] | pre-steady-state target cleavage rate [2]
1 | UCGACCUACAGCAUUGCAUAGUAUUUAGUUA | 1.19 ± 0.082 | 0.0581 ± 0.012
2 | UGCACGUACAGCUUGCAUAGUAUUUAGUUA | 1.26 ± 0.045 | 0.0736 ± 0.01
3 | AGGACGUACAGCUUGGAUAGUAUUUAGUUA | 1.36 ± 0.067 | 0.0579 ± 0.0083
4 | UCCUGCGACAGCUUGCAUAGUAUUUAGUUA | 1.19 ± 0.06 | 0.0863 ± 0.017
5 | UGCACCUUCAGCUUGCAUAGUAUUUAGUUA | 1.08 ± 0.091 | 0.0562 ± 0.011
6 | UCCUCCUACAGCUUGCAUUGUAUUUAGUUA | 0.952 ± 0.034 | 0.0245 ± 0.0055
7 | AGGACCUUCAGCUUCCAUAGUAUUUAGUUA | 0.101 ± 0.023 | 0.00546 ± 0.0024
8 | ACGACCUACAGCUUGCUUAGUAUUUAGUUA | 1.57 ± 0.074 | 0.0527 ± 0.013
9 | UGGUCCUACAGCUUGCAUAGUAUUUAGUUA | 1.16 ± 0.052 | 0.0862 ± 0.015
10 | UCCACCUACAGCUUGGAUAGUAUUUUCAAA | 0.0295 ± 0.012 | 
11 | UCCACCUAUCAGCUUGCAUAGUAUUUAGUUA | 1.01 ± 0.037 | 0.0531 ± 0.011
12 | UCCUCCUACAGCUUGCAUAGAAAUUAGUUA | 0.169 ± 0.019 | 0.00268 ± 0.0024
13 | UCCUCCCUACAGCUUGCAUAGUAUUUAGUUA | 1.09 ± 0.038 | 0.075 ± 0.016
14 | UCCUGGAACAGCUUGCAAAGUAUUUUCAAA | 0.0876 ± 0.018 | 0.00328 ± 0.002
15 | UCCUGGUACAGCUUGCUUAGUAUUUAGUUA | 0.79 ± 0.037 | 0.0523 ± 0.011
16 | UGGACCAACAGCUUGCAUAGUAUUUAGAUA | 0.428 ± 0.022 | 0.0582 ± 0.014
17 | UCCUGGAAGAGCUUCCAUAGUAUUUAGUUA | 0.255 ± 0.058 | 
18 | UCCUGCUACAGCUUGCAUGGUAUUUAGUUA | 1.2 ± 0.1 | 0.0413 ± 0.0095
19 | UCCUGGAUGUGCAUUGCAUAGUAUUUAGUUA | 0.223 ± 0.023 | 0.0111 ± 0.0032
20 | UCCUGGAUGUGCUUGCAUACUAUUUAGUUA | 0.0877 ± 0.01 | 0.0191 ± 0.0037
21 | UGGUCGUACAGCUUGCAUAGUAUUUAGUUA | 1.33 ± 0.056 | 0.073 ± 0.0095

Row | Sequence | pre-steady-state target cleavage rate [1] | pre-steady-state target cleavage rate [2]
22 | AGGACCAACAGCUUGGAUAGUAUUUAGUUA | 1.41 ± 0.059 | 0.0681 ± 0.01
23 | AGGUCCUACAGCUUGGAUAGUAUUUAGUUA | 1.39 ± 0.072 | 0.079 ± 0.014
24 | UCCUGGAACAGCUUGCAUAGUAUUCUAGUUA | 0.285 ± 0.041 | 0.0119 ± 0.0031
25 | UGGACCUACAGCUUGCAUAGUAUUUAGUUUA | 1.56 ± 0.086 | 0.075 ± 0.014
26 | UGGACCUACAGCUUGCAUAGUUAUUUAGUUA | 0.0473 ± 0.0076 | 0.00533 ± 0.0021
27 | UCCUCCAACAGCUUGCAAAGUAUUUAGUUA | 1.16 ± 0.043 | 0.0397 ± 0.0099
28 | UCCUGCUACAGCUUGGAUAGUAUUUAGUUA | 1.29 ± 0.12 | 0.0507 ± 0.0096
29 | UCCUCACUACAGCUUGCAUAGUAUUUAGUUA | 0.676 ± 0.03 | 0.0551 ± 0.0082
30 | UCCUGGAUGUCGUAGCAUAGUAUUUAGUUA | 0.0153 ± 0.005 | 
31 | UCCUGGAACAGCUUGCAUACAAUUUAGUUA | 0.0117 ± 0.0047 | 
32 | UGUACCUACAGCUUGCAUAGUAUUUAGUUA | 1.34 ± 0.049 | 0.0875 ± 0.013
33 | UGGACCUACAGCUUGCUAUGUAUUUAGUUA | 0.115 ± 0.016 | 0.00588 ± 0.001
34 | UGGAGCUACAGCUUGCAUUGUAUUUAGUUA | 0.934 ± 0.038 | 0.0337 ± 0.0068
35 | UCCACGUUCAGCUUGCAUAGUAUUUAGUUA | 1.42 ± 0.057 | 0.0658 ± 0.011
36 | UGGACCUACAGGUUGCAAAGUAUUUAGUUA | 1.33 ± 0.082 | 0.02 ± 0.0043
37 | UCCACCAACAGCUUGGAUAGUAUUUAGUUA | 1.36 ± 0.056 | 0.0553 ± 0.01
38 | UCCUGGAUGAGCUUGCAUAGUAUAUUAGUUA | 0.464 ± 0.04 | 0.00823 ± 0.004
39 | UCCUGCCUACAGCUUGCAUAGUAUUUAGUUA | 1.33 ± 0.091 | 0.0623 ± 0.014
40 | UCCACCUAGAGCUUGCAUAGUUUUUAGUUA | 0.22 ± 0.03 | 0.0119 ± 0.0015
41 | UCCUGCUACAGCUUGCUAUAGUAUUUAGUUA | 0.0317 ± 0.011 | 
42 | UCCUGGAUGUCGAUGCUUAGUAUUUUGUUA | < 0.0001 | 

Row | Sequence | pre-steady-state target cleavage rate [1] | pre-steady-state target cleavage rate [2]
43 | UCCUGGUACAGCUUGCAUAGUAUUAUCAAA [g7:g24:cont:t1A] | 0.124 ± 0.024 | 
44 | UCCUGGAACAGCUUGCAUAGUUUUUUGUUA | 0.197 ± 0.025 | 0.0238 ± 0.0057
45 | UCCUGCUACUCGUUGCAUAGUAUUUAGAAA | 0.0557 ± 0.014 | 
46 | UCGACCUACGCUUGCAUAGUAUUUAGUUA | 1.45 ± 0.052 | 0.0463 ± 0.0093
47 | UCCUCCUACCAGCUUGCAUAGUAUUUAGUUA | 1.15 ± 0.055 | 0.0479 ± 0.011
48 | UCCUGCUACAGCUUGCAUAGUAUUUAGUUUA | 1.17 ± 0.077 | 0.0574 ± 0.012
49 | AGCACCUACAGCUUGCAUAGUAUUUACUUA | 1.4 ± 0.24 | 
50 | UGGACCUACAGCUGUGCAUAGUAUUUAGUUA | 1.28 ± 0.11 | 0.0389 ± 0.0098
51 | UCCUGGAUGAGCUUGCUUAGUUUUUAGUUA | 0.0242 ± 0.0064 | 0.00971 ± 0.0022
52 | UCCACCUACAGCUUGCGUAGUAUUUAGUUA | 1.26 ± 0.049 | 0.0423 ± 0.0094
53 | UCCUCCUACAGUUGCAUAGUAUUUAGUUA | 0.742 ± 0.046 | 0.00376 ± 0.0017
54 | AGGACCUCCAGCUUGCAUAGUAUUUAGUUA | 1.22 ± 0.048 | 0.0926 ± 0.018
55 | UCCAGCUACACCUUGCAUAGUAUUUAGUUA | 0.797 ± 0.034 | 0.0443 ± 0.0068
56 | UCCUGGAACUGCUAGCAUAGUAUUUAGUUA | 0.534 ± 0.037 | 0.00949 ± 0.0035
57 | UGGACCUACAGCUUGCAUAGUAUUAGUUA | 0.172 ± 0.032 | 0.00299 ± 0.0019
58 | UGGACCAUGAGCUUGCAUAGUAUUUAGUAA | 0.675 ± 0.045 | 0.0285 ± 0.0075
59 | UCCUGCUACAGCUUGCAUAGUAUUUUAGUUA | 0.817 ± 0.067 | 0.0107 ± 0.0028
60 | UCCUGGAUGAGCUUGCAUAGUAUUUAGUAUA | 0.702 ± 0.054 | 0.0165 ± 0.0055
61 | UCCUGCUACAACUUGCAUAGUAUUUAGUUA | 0.679 ± 0.044 | 0.0522 ± 0.0072
62 | AGGACCUACAGCUUGCAUAGUAGUUUAGUUA | 0.47 ± 0.036 | 0.0209 ± 0.006
